Test results as given in PubChem BioAssay (EPA / NIEHS).
Several values for one entry are separate records, joined by “and”; a condition that tells them apart may be missing. Equal entries are not always repeated. Inconclusive results are not listed. Activity calls are given as the source filed them. The calls were made as follows, unless noted: active = hit-call score of the fitted dose curve at least 0.9, where 1 is the maximum; inactive = score below 0.9.

Tests used:
[1] = read-out: E-selectin (Homo sapiens) (UniProt P16581); assay: BSK_SAg_Eselectin: BioMAP Diversity Plus: SAg Assay for Eselectin Biomarker Activity (AID 2283091); details: primary human HUVEC with PBMC; actives raise or lower the signal
In short: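 Co-culture: HUVEC + PBMC. Dose compound; 24 h. ELISA for E-selectin. Bidirectional fit vs DMSO.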

[2] = read-out: Monokine induced gamma interferon (MIG), CXCL9 (gene 4283); assay: BSK_SAg_MIG: BioMAP Diversity Plus: SAg Assay for Monokine induced gamma interferon (MIG) Biomarker Activity (AID 2283092); details: primary human HUVEC with PBMC; actives raise or lower the signal
In short: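 ELISA readout of MIG/CXCL9; primary human umbilical vein endothelial cells co-cultured with peripheral blood mononuclear cells; 24 h post-dose; gain/loss fit vs DMSO baseline.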

[3] = BSK_SAg_PBMCCytotoxicity: PBMC Cytotoxicity Assessment in the BioMAP Diversity Plus: SAg Assay (AID 2283093); details: primary human HUVEC with PBMC;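 also: PBMC viability measured as Alamar Blue reduction fluorescence at 546/580 nm; fitted both ways against DMSO so a hit may be loss or gain of signal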;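 as to AC50: PBMC superantigen activated with SEB plus TSST-1 one hour after compound addition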
In short: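 Alamar Blue reduction (6 h, ex/em 546/580 nm) read after 90 h culture of PBMC pre-dosed 1 h then stimulated with SEB plus TSST-1, 20 ng/mL each. Gain or loss of signal fitted relative to DMSO.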

[4] = BSK_SAg_Proliferation: Cell Proliferation Assessment in the BioMAP Diversity Plus: SAg Assay (AID 2283095); details: primary human HUVEC with PBMC;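 also: relative cell number as total protein by SRB absorbance in sub-confluent culture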
In short: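 A human primary co-culture of umbilical vein endothelium and blood mononuclear cells receives compound; relative cell number is quantified at 96 h by SRB staining and 560 nm absorbance, with DMSO-referenced bidirectional curve fitting.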

[5] = biological target: human CYP1A1, CYP1A1 (gene 1543) (UniProt P04798); assay: NVS_ADME_hCYP1A1: NovaScreen (NVS) CYP450-related Enzyme Activity (ADME) Assay for human CYP1A1 (AID 2283100; active = hit-call score of the fitted dose curve at least 0.9, where 1 is the maximum)
Sequence of human CYP1A1, CYP1A1 (gene 1543) (P04798 whole entry, looked up): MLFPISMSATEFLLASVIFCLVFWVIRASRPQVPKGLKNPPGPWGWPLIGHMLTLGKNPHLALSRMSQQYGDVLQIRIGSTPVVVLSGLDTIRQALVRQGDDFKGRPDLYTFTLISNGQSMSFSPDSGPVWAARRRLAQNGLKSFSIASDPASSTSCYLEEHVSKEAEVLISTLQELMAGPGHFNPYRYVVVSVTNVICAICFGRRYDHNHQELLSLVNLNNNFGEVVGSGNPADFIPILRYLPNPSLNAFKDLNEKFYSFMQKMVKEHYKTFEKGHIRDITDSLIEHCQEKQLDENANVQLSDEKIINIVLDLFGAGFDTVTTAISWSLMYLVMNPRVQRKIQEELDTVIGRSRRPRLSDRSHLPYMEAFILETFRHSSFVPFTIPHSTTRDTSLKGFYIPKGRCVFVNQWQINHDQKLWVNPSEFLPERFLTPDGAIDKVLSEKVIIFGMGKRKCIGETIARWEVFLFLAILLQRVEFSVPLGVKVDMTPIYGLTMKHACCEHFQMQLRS
In short: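 Recombinant hCYP1A1 + fluorogenic substrate, cell-free; 1 h; fluorescence read. Single-point 10 uM (duplicate) → concentration series, max 20 uM. Acetonitrile negative control.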

[6] = biological target: human CYP2C9, CYP2C9 (gene 1559) (UniProt P11712); assay: NVS_ADME_hCYP2C9: NovaScreen (NVS) CYP450-related Enzyme Activity (ADME) Assay for human CYP2C9 (AID 2283108; active = hit-call score of the fitted dose curve at least 0.9, where 1 is the maximum)
Sequence of human CYP2C9, CYP2C9 (gene 1559) (P11712 whole entry, looked up): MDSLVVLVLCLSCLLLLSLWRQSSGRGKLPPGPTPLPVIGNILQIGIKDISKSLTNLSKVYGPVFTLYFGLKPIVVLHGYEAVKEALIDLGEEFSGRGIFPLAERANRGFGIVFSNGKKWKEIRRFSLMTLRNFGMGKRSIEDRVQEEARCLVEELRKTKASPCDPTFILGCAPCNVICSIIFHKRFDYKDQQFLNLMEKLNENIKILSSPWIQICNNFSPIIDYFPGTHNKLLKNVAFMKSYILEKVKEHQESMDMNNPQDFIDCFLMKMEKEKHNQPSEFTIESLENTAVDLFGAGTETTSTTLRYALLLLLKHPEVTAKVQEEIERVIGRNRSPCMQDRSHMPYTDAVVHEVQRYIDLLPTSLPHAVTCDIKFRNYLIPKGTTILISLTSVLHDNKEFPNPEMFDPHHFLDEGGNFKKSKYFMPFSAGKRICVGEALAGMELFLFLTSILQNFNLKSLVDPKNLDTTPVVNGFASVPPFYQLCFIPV
In short: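 Fluorescence readout of CYP2C9 activity (SF9-expressed human enzyme) at 0.75 h. The primary screen used 10 uM in duplicate, with concentration-response follow-up for actives; acetonitrile was the negative control.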

[7] = BSK_SAg_SRB: Viability Assessment in the BioMAP Diversity Plus: SAg Assay (AID 2283096); details: primary human HUVEC with PBMC;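 also: cells read one day after compound addition; hits may be either gain or loss of signal compared with DMSO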
In short: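 SRB absorbance at 560 nm served as the viability read-out. Cells (HUVEC plus peripheral blood mononuclear cells) were TCA-fixed and stained 24 h post-dosing; activity fitted in both directions against DMSO controls.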

[8] = biological target: human CYP1A2, CYP1A2 (gene 1544) (UniProt P05177); assay: NVS_ADME_hCYP1A2: NovaScreen (NVS) CYP450-related Enzyme Activity (ADME) Assay for human CYP1A2 (AID 2283102; active = hit-call score of the fitted dose curve at least 0.9, where 1 is the maximum;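 as to AC50: potency for inhibition since loss of fluorescence marks reduced CYP1A2 activity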)
Sequence of human CYP1A2, CYP1A2 (gene 1544) (P05177 whole entry, looked up): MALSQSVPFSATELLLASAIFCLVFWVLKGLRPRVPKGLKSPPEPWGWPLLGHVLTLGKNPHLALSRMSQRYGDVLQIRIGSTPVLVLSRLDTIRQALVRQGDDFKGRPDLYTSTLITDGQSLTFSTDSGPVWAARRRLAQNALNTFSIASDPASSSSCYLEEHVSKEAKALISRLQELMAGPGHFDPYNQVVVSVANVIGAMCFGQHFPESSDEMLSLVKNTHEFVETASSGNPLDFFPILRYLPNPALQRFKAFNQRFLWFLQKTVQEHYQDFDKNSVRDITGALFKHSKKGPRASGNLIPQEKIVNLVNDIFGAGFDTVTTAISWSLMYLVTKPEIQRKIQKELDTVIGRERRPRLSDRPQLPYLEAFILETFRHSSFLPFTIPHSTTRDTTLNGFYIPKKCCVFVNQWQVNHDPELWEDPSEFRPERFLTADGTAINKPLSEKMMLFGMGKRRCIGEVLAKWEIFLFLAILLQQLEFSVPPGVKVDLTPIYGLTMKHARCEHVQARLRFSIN
In short: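 rec. hCYP1A2 (insect cells), cell-free; fluorogenic substrate; 0.5 h; FI read. Baseline = acetonitrile; signal loss = inhibition. 10 uM duplicate primary → conc. series for actives.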

[9] = biological target: Cytochrome P450 3A4 (Homo sapiens) (UniProt P08684); assay: NVS_ADME_hCYP3A4: NovaScreen (NVS) CYP450-related Enzyme Activity (ADME) Assay for human CYP3A4 (AID 2283110; active = hit-call score of the fitted dose curve at least 0.9, where 1 is the maximum)
Sequence of Cytochrome P450 3A4 (Homo sapiens) (P08684 whole entry, looked up): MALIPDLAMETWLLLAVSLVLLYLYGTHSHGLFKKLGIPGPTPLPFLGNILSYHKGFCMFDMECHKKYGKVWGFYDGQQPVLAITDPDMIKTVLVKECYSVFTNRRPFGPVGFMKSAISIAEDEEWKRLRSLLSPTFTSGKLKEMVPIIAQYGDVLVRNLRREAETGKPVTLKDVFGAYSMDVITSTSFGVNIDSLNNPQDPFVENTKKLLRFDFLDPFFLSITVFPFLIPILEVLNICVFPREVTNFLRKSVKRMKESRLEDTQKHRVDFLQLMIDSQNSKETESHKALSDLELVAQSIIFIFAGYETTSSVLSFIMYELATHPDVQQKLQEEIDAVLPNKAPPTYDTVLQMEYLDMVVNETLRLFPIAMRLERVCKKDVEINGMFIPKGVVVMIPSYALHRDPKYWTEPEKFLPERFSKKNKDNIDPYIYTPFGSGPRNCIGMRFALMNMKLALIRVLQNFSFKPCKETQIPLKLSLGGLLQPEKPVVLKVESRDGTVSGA
In short: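 Compounds screened in duplicate at 10 uM, with follow-up concentration-response for actives, against insect-cell-expressed recombinant enzyme. Activity read by fluorescence 0.33 h after dosing; loss of signal versus acetonitrile control indicates inhibition.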

[10] = biological target: Cytochrome P450 2C19 (Homo sapiens) (UniProt P33261); assay: NVS_ADME_hCYP2C19: NovaScreen (NVS) CYP450-related Enzyme Activity (ADME) Assay for human CYP2C19 (AID 2283113; active = hit-call score of the fitted dose curve at least 0.9, where 1 is the maximum;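 as to AC50: potency for inhibition seen as loss of fluorescent signal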)
In short: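 Fluorescence intensity was measured 1 hour after chemicals were added to insect-cell-derived recombinant CYP2C19 with fluorogenic substrate. Decreased signal versus acetonitrile control was taken as reduced enzyme activity; initial testing used 10 uM in duplicate.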

[11] = biological target: human CYP2B6, CYP2B6 (gene 1555) (UniProt P20813); assay: NVS_ADME_hCYP2B6: NovaScreen (NVS) CYP450-related Enzyme Activity (ADME) Assay for human CYP2B6 (AID 2283101; active = hit-call score of the fitted dose curve at least 0.9, where 1 is the maximum)
Sequence of human CYP2B6, CYP2B6 (gene 1555) (P20813 whole entry, looked up): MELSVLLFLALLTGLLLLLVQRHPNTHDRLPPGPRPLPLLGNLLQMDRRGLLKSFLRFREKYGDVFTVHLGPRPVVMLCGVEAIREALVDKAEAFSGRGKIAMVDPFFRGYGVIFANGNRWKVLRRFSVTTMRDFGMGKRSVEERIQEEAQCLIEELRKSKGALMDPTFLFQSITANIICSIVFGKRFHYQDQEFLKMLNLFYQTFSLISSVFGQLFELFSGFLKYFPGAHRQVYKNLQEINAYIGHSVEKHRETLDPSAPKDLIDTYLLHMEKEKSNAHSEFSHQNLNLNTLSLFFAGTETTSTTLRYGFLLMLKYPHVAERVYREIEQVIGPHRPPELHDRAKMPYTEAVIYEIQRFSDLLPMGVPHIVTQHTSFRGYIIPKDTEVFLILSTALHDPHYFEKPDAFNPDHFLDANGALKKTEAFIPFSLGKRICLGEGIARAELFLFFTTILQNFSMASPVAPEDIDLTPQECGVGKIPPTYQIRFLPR
In short: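 Fluorescence-based enzyme activity of recombinant human CYP2B6, measured 1 h post-dose against acetonitrile vehicle baseline. Screened at a single concentration of 10 uM in duplicate before concentration-response follow-up.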

[12] = biological target: human CYP2A6, CYP2A6 (gene 1548) (UniProt P11509); assay: NVS_ADME_hCYP2A6: NovaScreen (NVS) CYP450-related Enzyme Activity (ADME) Assay for human CYP2A6 (AID 2283099; active = hit-call score of the fitted dose curve at least 0.9, where 1 is the maximum)
Sequence of human CYP2A6, CYP2A6 (gene 1548) (P11509 whole entry, looked up): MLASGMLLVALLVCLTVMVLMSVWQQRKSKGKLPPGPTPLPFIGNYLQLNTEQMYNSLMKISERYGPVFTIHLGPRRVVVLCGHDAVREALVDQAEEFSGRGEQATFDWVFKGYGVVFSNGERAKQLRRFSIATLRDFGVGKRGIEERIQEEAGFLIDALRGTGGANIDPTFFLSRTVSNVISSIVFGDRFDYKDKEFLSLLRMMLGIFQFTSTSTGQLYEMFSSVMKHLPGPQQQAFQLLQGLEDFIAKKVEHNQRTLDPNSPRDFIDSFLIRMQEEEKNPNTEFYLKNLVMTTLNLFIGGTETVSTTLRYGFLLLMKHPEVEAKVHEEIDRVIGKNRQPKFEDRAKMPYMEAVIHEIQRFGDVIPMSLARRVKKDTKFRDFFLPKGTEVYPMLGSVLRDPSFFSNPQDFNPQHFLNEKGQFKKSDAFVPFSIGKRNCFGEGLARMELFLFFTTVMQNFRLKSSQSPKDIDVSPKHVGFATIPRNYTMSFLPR
In short: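 Fluorescent substrate turnover by recombinant CYP2A6 (insect cell source), 0.5 h read. Screen: 10 uM, duplicate; threshold hits (e.g. 30% inhibition) → singleton concentration-response, top 20 uM. Positive and negative controls on every plate.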

[13] = biological target: human CYP19A1, CYP19A1 (gene 1588) (UniProt P11511); assay: NVS_ADME_hCYP19A1: NovaScreen (NVS) CYP450-related Enzyme Activity (ADME) Assay for human CYP19A1 (AID 2283098; active = hit-call score of the fitted dose curve at least 0.9, where 1 is the maximum)
Sequence of human CYP19A1, CYP19A1 (gene 1588) (P11511 whole entry, looked up): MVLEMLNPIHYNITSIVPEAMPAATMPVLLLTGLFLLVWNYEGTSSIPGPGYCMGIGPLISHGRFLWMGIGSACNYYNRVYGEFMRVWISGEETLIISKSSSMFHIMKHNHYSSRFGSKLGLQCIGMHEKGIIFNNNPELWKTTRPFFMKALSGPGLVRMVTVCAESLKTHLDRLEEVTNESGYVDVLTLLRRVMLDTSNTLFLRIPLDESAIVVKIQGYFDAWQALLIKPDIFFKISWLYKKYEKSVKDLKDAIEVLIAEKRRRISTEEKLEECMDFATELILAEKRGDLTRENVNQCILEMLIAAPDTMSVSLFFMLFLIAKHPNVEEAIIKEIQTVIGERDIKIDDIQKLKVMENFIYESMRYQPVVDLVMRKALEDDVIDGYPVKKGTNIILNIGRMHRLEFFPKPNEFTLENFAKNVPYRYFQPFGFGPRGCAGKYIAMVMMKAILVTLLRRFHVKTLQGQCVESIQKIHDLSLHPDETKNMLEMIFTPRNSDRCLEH
In short: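 Primary testing was in duplicate at a single 10 uM concentration, with actives followed up in concentration-response series. Fluorescence read-out of recombinant enzyme activity at 0.5 h, cell-free. Acetonitrile was the negative-control baseline.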

rat CYP3A1, gene 25642 = assay: NVS_ADME_rCYP3A1: NovaScreen (NVS) CYP450-related Enzyme Activity (ADME) Assay for rat CYP3A1 (AID 2283126; active = hit-call score of the fitted dose curve at least 0.9, where 1 is the maximum)
In short: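 Compounds went first at 10 uM duplicate, then to series with 20 uM maximum. Fluorescence from substrate turnover by the recombinant enzyme was measured 0.5 h post-dosing, inhibition scored against acetonitrile vehicle.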

[14] = biological target: rat CYP3A2, Cyp3a2 (gene 266682) (UniProt P05183); assay: NVS_ADME_rCYP3A2: NovaScreen (NVS) CYP450-related Enzyme Activity (ADME) Assay for rat CYP3A2 (AID 2283128; active = hit-call score of the fitted dose curve at least 0.9, where 1 is the maximum)
Sequence of rat CYP3A2, Cyp3a2 (gene 266682) (P05183 whole entry, looked up): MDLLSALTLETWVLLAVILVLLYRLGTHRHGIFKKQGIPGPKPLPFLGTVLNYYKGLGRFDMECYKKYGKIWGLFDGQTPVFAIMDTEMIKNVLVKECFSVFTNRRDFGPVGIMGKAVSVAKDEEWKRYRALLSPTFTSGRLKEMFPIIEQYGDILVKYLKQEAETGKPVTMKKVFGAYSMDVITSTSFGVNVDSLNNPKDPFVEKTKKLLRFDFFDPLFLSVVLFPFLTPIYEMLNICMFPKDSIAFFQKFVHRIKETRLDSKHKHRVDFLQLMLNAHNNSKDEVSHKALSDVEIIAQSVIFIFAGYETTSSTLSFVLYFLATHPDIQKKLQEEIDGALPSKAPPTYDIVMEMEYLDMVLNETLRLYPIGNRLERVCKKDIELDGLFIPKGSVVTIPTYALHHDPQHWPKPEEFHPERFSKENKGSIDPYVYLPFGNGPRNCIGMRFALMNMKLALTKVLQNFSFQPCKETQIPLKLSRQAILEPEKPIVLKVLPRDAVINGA
In short: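 Fluorescence readout of extracted rat CYP3A2 activity 0.5 h post-dose, acetonitrile as negative control. Single-point testing in duplicate at 10 uM, followed by concentration series to a 20 uM maximum for actives.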

Measured: AC50

Sequence of E-selectin (Homo sapiens) (P16581 whole entry, looked up): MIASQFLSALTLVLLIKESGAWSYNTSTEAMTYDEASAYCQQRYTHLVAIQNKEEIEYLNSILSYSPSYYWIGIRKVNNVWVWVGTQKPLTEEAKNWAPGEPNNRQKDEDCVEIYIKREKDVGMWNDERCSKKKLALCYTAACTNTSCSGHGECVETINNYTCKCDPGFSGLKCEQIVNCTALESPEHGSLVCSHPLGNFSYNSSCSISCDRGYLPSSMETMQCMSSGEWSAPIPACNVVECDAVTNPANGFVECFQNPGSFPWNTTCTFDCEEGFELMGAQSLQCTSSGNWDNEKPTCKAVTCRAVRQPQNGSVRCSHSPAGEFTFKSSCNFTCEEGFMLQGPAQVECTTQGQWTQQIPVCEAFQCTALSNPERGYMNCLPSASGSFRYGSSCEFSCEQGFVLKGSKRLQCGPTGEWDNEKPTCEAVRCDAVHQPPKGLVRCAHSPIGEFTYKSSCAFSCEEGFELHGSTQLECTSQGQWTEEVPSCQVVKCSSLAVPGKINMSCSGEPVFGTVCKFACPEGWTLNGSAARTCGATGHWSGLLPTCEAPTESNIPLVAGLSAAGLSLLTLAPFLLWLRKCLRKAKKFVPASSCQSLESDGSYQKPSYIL

CN(C[C@@H](CC[N+]12CCC(C3CCCCC3)(CC1)CC2)c1ccc(Cl)c(Cl)c1)C(=O)c1cc(C(F)(F)F)cc(C(F)(F)F)c1
active: [1] 13.3 µM | [2] 27.8 µM | [3] 9.71 µM | [4] 5.2 µM | [5] 14.8 µM | [6] 7.68 µM

CCCC(=O)OCCC(C)C
inactive: [1] | [2] | [3] | [4] | [7]

O=CCCCC=O
active: [1] 30.3 µM | [3] 20.6 µM | [4] 32.8 µM
inactive: [2] | [7]

O=C(OCCCCCCOC(=O)c1ccccc1)c1ccccc1
active: [8] 5.42 µM
inactive: [1] | [2] | [3] | [4] | [7]

COc1ccc2cc(S(=O)(=O)N[C@H](CC(=O)N[C@H](Cc3ccc(CN4[C@H](C)CCC[C@@H]4C)cc3)C(=O)N(C)C(C)C)c3ccc4c(c3)OCO4)ccc2c1
active: [1] 31.7 µM | [2] 35.2 µM | [3] 14.6 µM | [4] 12 µM | [9] 0.861 µM | [10] 5.3 µM
inactive: [5]

O=c1[nH]sc2ccccc12
active: [1] 12.3 µM | [2] 28.8 µM | [3] 3.66 µM | [4] 0.77 µM | [5] 5.11 µM | [11] 0.721 µM

O=C1c2ccccc2C(=O)N1CCc1noc(-c2ccc(CN3CCCCCC3)s2)n1
active: [1] 16.9 µM | [5] 4.62 µM | [6] 5.62 µM | [10] 1.13 µM
inactive: [2] | [3] | [4] | [7] | [9]

CC1(C)NC(=O)N(c2ccc([N+](=O)[O-])c(C(F)(F)F)c2)C1=O
active: [11] 7.49 µM | [8] 5.28 µM | [10] 2.81 µM
inactive: [1] | [2] | [3] | [4]

CCOC(=O)O[C@H](C)OC(=O)c1ccc2c(c1)cc(C(=O)NC1CCN(C(C)C)CC1)n2Cc1cc(-c2ccc(Cl)s2)on1
active: [1] 8.76 µM | [2] 8.05 µM | [3] 2.82 µM | [4] 2.37 µM | [8] 13.7 µM | [6] 15.4 µM | [9] 9.45 µM | [10] 5.54 µM
inactive: [12]

O=C(O)Cn1c(=O)n(Cc2ccc(Br)cc2F)c(=O)c2ccc(Cl)cc21
inactive: [1] | [2] | [3] | [4] | [7]

CCCCCCCCN(C)CCCCCCCC
inactive: [1] | [2] | [3] | [4] | [7]

CCCCCCCCOc1ccc(C(=O)c2ccccc2)c(O)c1
inactive: [1] | [2] | [3] | [13]
active: [4] 15 µM | [7] 30.4 µM

Clc1ccccc1C(c1ccccc1)(c1ccccc1)n1ccnc1
inactive: [12] | [8]
active: [1] 14 µM | [2] 35.1 µM | [3] 33.1 µM | [4] 9.32 µM | [7] 24.4 µM | [5] 2.68 µM | [6] 0.585 µM | [10] 1.1 µM

Cc1cccc2ccccc12
inactive: [1] | [2] | [3] | [4] | [7] | [10]

CCO[Si](CCCNC(N)=O)(OCC)OCC
inactive: [1] | [2] | [3] | [4]

COCC(C)OCC(C)OCC(C)O (stereo unspecified)
inactive: [1] | [2] | [3] | [4] | [7]

CCCCCCCCCCCC[N+](C)(C)C
active: [1] 32.2 µM | [2] 29.4 µM | [3] 20 µM | [4] 6.09 µM

CC(C)(C)c1csc(-c2cc3cc(OCc4ccccc4CC(=O)O)ccc3o2)n1
inactive: [3]
active: [1] 32.1 µM | [2] 38.5 µM | [4] 20.1 µM

Cc1ncc(CO)c(CO)c1O
inactive: [1] | [2] | [3] | [4]

O=c1c(-c2ccc(O)cc2)coc2cc(O)cc(O)c12
active: [1] 24.9 µM | [2] 29.7 µM | [3] 20 µM | [4] 15.6 µM | [7] 20 µM | rat CYP3A1, gene 25642 8.92 µM and 5.71 µM | [14] 995 nM and 815 nM and 5.56 µM
inactive: [11]
